# Assay results as given in publication PMC8384837, “Expanding the binding specificity for RNA recognition by a PUF domain”.
# Where a chain is given by its changes, count along the chain named.
# What was measured:
# Assay in all cases: yeast three-hybrid, YBZ-1, SC-Leu-His + 0.5 mM 3-AT, 4 days
# Conditions in all cases: tags: N-Gal4 AD-HA kept; label: inside an RPR1-promoter hybrid RNA with tandem MS2 sites; ssRNA
# [1] = target: PUM1 PUF domain R4-PWV (Homo sapiens, UniProt Q14671 828-1176, N971P;H972W;Q975V)
# Method in brief: (§1)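 Repeat regions from input (SC-Leu) and selection (SC-Leu-His + 0.5 mM 3-AT) plates were PCR-amplified and Illumina-sequenced after four days of growth. The cells were strain YBZ-1 with a LexA–MS2 coat fusion and a HIS3 reporter, co-expressing Pumilio-1 PUF domain libraries and matching RNA elements from a centromeric plasmid. The interaction score is the log change in variant frequency from input to selection, taken in log2 with a pseudocount of 1 for absent variants.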
# [2] = target: PUM1 PUF domain R4-APG (Homo sapiens, UniProt Q14671 828-1176, N971A;H972P;Q975G)
# Method in brief: as §1
# [3] = target: PUM1 PUF domain R2-SWP (Homo sapiens, UniProt Q14671 828-1176, N899S;Y900W;Q903P)
# Method in brief: as §1
# [4] = target: PUM1 PUF domain R5-KNW (Homo sapiens, UniProt Q14671 828-1176, C1007K;R1008N;Q1011W)
# Method in brief: as §1
# [5] = target: PUM1 PUF domain R5-RGM (Homo sapiens, UniProt Q14671 828-1176, C1007R;R1008G;Q1011M)
# Method in brief: as §1
# [6] = target: PUM1 PUF domain R3-TTE (Homo sapiens, UniProt Q14671 828-1176, C935T;R936T;Q939E)
# Method in brief: as §1
# [7] = target: PUM1 PUF domain R3-IWM (Homo sapiens, UniProt Q14671 828-1176, C935I;R936W;Q939M)
# Method in brief: as §1
# [8] = target: PUM1 PUF domain R3-FYA (Homo sapiens, UniProt Q14671 828-1176, C935F;R936Y;Q939A)
# Method in brief: as §1
# [9] = target: T1, PUM1 PUF domain R6-AFE (Homo sapiens, UniProt Q14671 828-1176, N1043A;Y1044F;Q1047E)
# T1 sequence: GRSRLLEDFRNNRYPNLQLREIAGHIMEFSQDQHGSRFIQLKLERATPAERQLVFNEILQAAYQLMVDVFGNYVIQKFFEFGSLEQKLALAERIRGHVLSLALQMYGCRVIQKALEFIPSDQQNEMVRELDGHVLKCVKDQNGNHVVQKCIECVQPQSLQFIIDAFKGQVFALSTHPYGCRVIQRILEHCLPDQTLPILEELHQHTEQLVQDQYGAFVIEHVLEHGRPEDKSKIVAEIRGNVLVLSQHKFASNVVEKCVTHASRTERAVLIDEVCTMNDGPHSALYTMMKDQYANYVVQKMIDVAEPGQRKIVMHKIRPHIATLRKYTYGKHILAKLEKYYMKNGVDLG
# Method in brief: as §1
# [10] = target: PUM1 PUF domain R8-KKP (Homo sapiens, UniProt Q14671 828-1176, N1122K;Y1123K;Q1126P)
# Method in brief: as §1
# [11] = target: PUM1 PUF domain R2-AWD (Homo sapiens, UniProt Q14671 828-1176, N899A;Y900W;Q903D)
# Method in brief: as §1
# [12] = target: T2, PUM1 PUF domain R6-LWM (Homo sapiens, UniProt Q14671 828-1176, N1043L;Y1044W;Q1047M)
# T2 sequence: T1 sequence with A216L, F217W, E220M
# Method in brief: as §1
# [13] = target: T3, PUM1 PUF domain R6-NHW (Homo sapiens, UniProt Q14671 828-1176, Y1044H;Q1047W)
# T3 sequence: T1 sequence with A216N, F217H, E220W
# Method in brief: as §1
# [14] = target: PUM1 PUF domain R8-RHM (Homo sapiens, UniProt Q14671 828-1176, N1122R;Y1123H;Q1126M)
# Method in brief: as §1
# [15] = target: PUM1 PUF domain R5-PRQ (Homo sapiens, UniProt Q14671 828-1176, C1007P)
# Method in brief: as §1
# [16] = target: PUM1 PUF domain R1-KRT (Homo sapiens, UniProt Q14671 828-1176, S863K;Q867T)
# Method in brief: as §1
# [17] = target: PUM1 PUF domain R5-EYG (Homo sapiens, UniProt Q14671 828-1176, C1007E;R1008Y;Q1011G)
# Method in brief: as §1
# [18] = target: PUM1 PUF domain R5-RDG (Homo sapiens, UniProt Q14671 828-1176, C1007R;R1008D;Q1011G)
# Method in brief: as §1
# [19] = target: PUM1 PUF domain R7-KHR (Homo sapiens, UniProt Q14671 828-1176, S1079K;N1080H;E1083R)
# Method in brief: as §1
# [20] = target: PUM1 PUF domain R1-IRR (Homo sapiens, UniProt Q14671 828-1176, S863I;Q867R)
# Method in brief: as §1
sequence,measurement,setting,value
GGCUAGAACUAGUGGAUCCCCCGGCGCCCGGCGGCUCGAGCCCGGGUAAGUGUAUAUAGUCUGCAUGCCGCCGGGCGCCAUGCCUGCAGGUCGACUCUAGAAAACAUG,binding signal,[1],6.68 log2 enrichment (interaction score)
same,binding signal,[2],4.91 log2 enrichment (interaction score)
GGCUAGAACUAGUGGAUCCCCCGGCGCCCGGCGGCUCGAGCCCGGGUAAGUGUAAAGAGUCUGCAUGCCGCCGGGCGCCAUGCCUGCAGGUCGACUCUAGAAAACAUG,binding signal,[3],7.17 log2 enrichment (interaction score)
GGCUAGAACUAGUGGAUCCCCCGGCGCCCGGCGGCUCGAGCCCGGGUAAGUGUUAAUAGUCUGCAUGCCGCCGGGCGCCAUGCCUGCAGGUCGACUCUAGAAAACAUG,binding signal,[4],2.79 log2 enrichment (interaction score)
same,binding signal,[5],3.6 log2 enrichment (interaction score)
GGCUAGAACUAGUGGAUCCCCCGGCGCCCGGCGGCUCGAGCCCGGGUAAGUGUAAGUAGUCUGCAUGCCGCCGGGCGCCAUGCCUGCAGGUCGACUCUAGAAAACAUG,binding signal,[6],5.3 log2 enrichment (interaction score)
same,binding signal,[7],4.14 log2 enrichment (interaction score)
GGCUAGAACUAGUGGAUCCCCCGGCGCCCGGCGGCUCGAGCCCGGGUAAGUGUCAAUAGUCUGCAUGCCGCCGGGCGCCAUGCCUGCAGGUCGACUCUAGAAAACAUG,binding signal,[5],2.26 log2 enrichment (interaction score)
GGCUAGAACUAGUGGAUCCCCCGGCGCCCGGCGGCUCGAGCCCGGGUAAGUGUAAUUAGUCUGCAUGCCGCCGGGCGCCAUGCCUGCAGGUCGACUCUAGAAAACAUG,binding signal,[8],4.01 log2 enrichment (interaction score)
GGCUAGAACUAGUGGAUCCCCCGGCGCCCGGCGGCUCGAGCCCGGGUAAGUGGAAAUAGUCUGCAUGCCGCCGGGCGCCAUGCCUGCAGGUCGACUCUAGAAAACAUG,binding signal,[9],3.97 log2 enrichment (interaction score)
GGCUAGAACUAGUGGAUCCCCCGGCGCCCGGCGGCUCGAGCCCGGGUAAGCGUAAAUAGUCUGCAUGCCGCCGGGCGCCAUGCCUGCAGGUCGACUCUAGAAAACAUG,binding signal,[10],3.24 log2 enrichment (interaction score)
GGCUAGAACUAGUGGAUCCCCCGGCGCCCGGCGGCUCGAGCCCGGGUAAGUGUAAAAAGUCUGCAUGCCGCCGGGCGCCAUGCCUGCAGGUCGACUCUAGAAAACAUG,binding signal,[11],6.66 log2 enrichment (interaction score)
same,binding signal,[3],5.19 log2 enrichment (interaction score)
GGCUAGAACUAGUGGAUCCCCCGGCGCCCGGCGGCUCGAGCCCGGGUAAGUGUAAAUAGUCUGCAUGCCGCCGGGCGCCAUGCCUGCAGGUCGACUCUAGAAAACAUG,binding signal,[12],4.73 log2 enrichment (interaction score)
same,binding signal,[13],2.25 log2 enrichment (interaction score)
same,binding signal,[1],6 log2 enrichment (interaction score)
same,binding signal,[2],4.82 log2 enrichment (interaction score)
same,binding signal,[14],4.13 log2 enrichment (interaction score)
same,binding signal,[15],3.84 log2 enrichment (interaction score)
same,binding signal,[9],1.28 log2 enrichment (interaction score)
GGCUAGAACUAGUGGAUCCCCCGGCGCCCGGCGGCUCGAGCCCGGGUAAGUGAAAAUAGUCUGCAUGCCGCCGGGCGCCAUGCCUGCAGGUCGACUCUAGAAAACAUG,binding signal,[9],3.96 log2 enrichment (interaction score)
GGCUAGAACUAGUGGAUCCCCCGGCGCCCGGCGGCUCGAGCCCGGGUAAGUGUAAAUGGUCUGCAUGCCGCCGGGCGCCAUGCCUGCAGGUCGACUCUAGAAAACAUG,binding signal,[16],4.9 log2 enrichment (interaction score)
GGCUAGAACUAGUGGAUCCCCCGGCGCCCGGCGGCUCGAGCCCGGGUAAGUGUGAAUAGUCUGCAUGCCGCCGGGCGCCAUGCCUGCAGGUCGACUCUAGAAAACAUG,binding signal,[17],4.35 log2 enrichment (interaction score)
same,binding signal,[18],2.49 log2 enrichment (interaction score)
GGCUAGAACUAGUGGAUCCCCCGGCGCCCGGCGGCUCGAGCCCGGGUAAGUCUAAAUAGUCUGCAUGCCGCCGGGCGCCAUGCCUGCAGGUCGACUCUAGAAAACAUG,binding signal,[19],5.64 log2 enrichment (interaction score)
GGCUAGAACUAGUGGAUCCCCCGGCGCCCGGCGGCUCGAGCCCGGGUAAGUGUACAUAGUCUGCAUGCCGCCGGGCGCCAUGCCUGCAGGUCGACUCUAGAAAACAUG,binding signal,[1],5.39 log2 enrichment (interaction score)
same,binding signal,[2],0.78 log2 enrichment (interaction score)
GGCUAGAACUAGUGGAUCCCCCGGCGCCCGGCGGCUCGAGCCCGGGUAAGUGUAAAUUGUCUGCAUGCCGCCGGGCGCCAUGCCUGCAGGUCGACUCUAGAAAACAUG,binding signal,[20],2.12 log2 enrichment (interaction score)
GGCUAGAACUAGUGGAUCCCCCGGCGCCCGGCGGCUCGAGCCCGGGUAAGUGUAAAUCGUCUGCAUGCCGCCGGGCGCCAUGCCUGCAGGUCGACUCUAGAAAACAUG,binding signal,[20],2.25 log2 enrichment (interaction score)
